Measured values published in PubChem BioAssay (NCI).
Compounds without any hit were thinned out: in the full panel of roughly 83,000, 20% have a hit.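 Single-dose data. Exposure time 48 hours. Values below 10 considered active.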 A number with no mark means an inactive call. The source made the active and inactive calls.

Legend:
Assay in all cases: NCI-60 one-dose screen, 48 h (100 = growth as untreated, 0 = no growth, -100 = all killed)
Conditions in all cases: 10 µM unless noted
T-47D breast = test system: T-47D breast
BT-549 breast = test system: BT-549 breast
MDA-MB-435 melanoma = test system: MDA-MB-435 melanoma
SW-620 colon = test system: SW-620 colon
MCF7 breast = test system: MCF7 breast
HCT-116 colon = test system: HCT-116 colon
HCC-2998 colon = test system: HCC-2998 colon
KM12 colon = test system: KM12 colon

| Compound | growth (T-47D breast) | growth (BT-549 breast) | growth (MDA-MB-435 melanoma) | growth (SW-620 colon) | growth (MCF7 breast) | growth (HCT-116 colon) | growth (HCC-2998 colon) | growth (KM12 colon) |
| --- | --- | --- | --- | --- | --- | --- | --- | --- |
| CC1(C)c2[nH]c3ccccc3c2C[C@]2(C)[C@H]3C(=O)C=C4[C@@H]5C[C@@](C)(C(N)=O)CC[C@]5(C)CC[C@@]4(C)[C@]3(C)CC[C@@H]12 | 20.3% | 70.7% | 83.6% | 79.4% | 35.3% | 46.3% | 79.2% | 67.5% |
| C=C(C)[C@@H]1CC[C@]2(C(=O)N3CCN(C)CC3)CC[C@]3(C)[C@H](CC[C@@H]4[C@@]5(C)CC[C@H](OCCC#N)C(C)(C)[C@@H]5CC[C@]43C)[C@@H]12 | 91.7% | 107% | 107% | 7.33% (active) | 77.7% | 44.4% | 102% | 48.2% |
| CCN(Cc1ccccc1)c1ccc(C=O)cc1 | 78.6% | 95.1% | 107% | 97.9% | 96% | 91.3% | 93.7% | 106% |
| Cc1cc2nc3c4cc(C=O)ccc4n(CCN(C)C)c3nc2cc1C | 22.3% | 53.6% | 25.6% | 1.57% (active) | 2.77% (active) | 10.2% | 40.6% | 26.3% |
| COC(=O)c1ccc2c(c1)[n+](=O)c(C(C)=O)c(C(F)(F)F)n2[O-] | -73.6% (active) | -19.6% (active) | 0.455% (active) | 18.1% | -50.3% (active) | -98% (active) | -86.9% (active) | -93.5% (active) |
| C=C(C)[C@@H]1CC[C@]2(C(=O)N[C@H](CO)Cc3ccccc3)CC[C@]3(C)[C@H](CC[C@@H]4[C@@]5(C)CCCNC(C)(C)[C@@H]5CC[C@]43C)[C@@H]12 | -58% (active) | -88.1% (active) | -93.6% (active) | -82.3% (active) | -69.7% (active) | -94.8% (active) | -84.7% (active) | -80.7% (active) |
| O=C(Nc1ccc(F)cc1)Nc1ccc(NC(=O)c2cc(Cl)nc3ccccc23)cc1 | 42.9% | 37.2% | 73.8% | 65% | 69% | 56.9% | 51% | 58.5% |
| COc1ccc(C(=O)/C=C/c2cc3ccccc3n3nnnc23)cc1 | 92.1% | 99.2% | 103% | 113% | 94.7% | 106% | 111% | 109% |
| CCCCOc1ccc(/C(C)=N/Nc2cc(C)nc3ccc(Br)cc23)cc1 | 85.5% | 107% | 92.8% | 5.89% (active) | 21.3% | 27.7% | 45.8% | 62.9% |
| O=C(O)c1ccc(NCc2cn(-c3ccc(C(F)(F)F)cc3)nc2-c2ccc(C(=O)O)cc2)cc1 | 100% | 108% | 102% | 110% | 96% | 109% | 107% | 104% |
| c1ccc2c(-c3c[nH]c4ccccc34)c3c(cc2c1)[nH]c1ccccc13 | 33.8% | 67.4% | -3.69% (active) | 42.6% | 30.9% | 46.9% | 82.8% | 35.7% |
| Cn1c(-c2c(N)n(CCCN3CCOCC3)c3nc(C#N)c(C#N)nc23)nc2ccccc21 | 49.9% | 35.6% | 79.3% | 39.7% | 52.9% | 22.7% | 80% | 75.6% |
| N#Cc1cccc(-c2ccc3c(c2)NC(=O)/C3=C\c2ccc[nH]2)c1 | -28.7% (active) | 17.4% | 43.9% | 51.6% | 10.1% | 73% | 36% | 20.4% |
| COC(=O)C1=C(C(=O)ON)C2C=CC1(C(Cc1ccccc1)Nc1ccccc1)O2 (stereo not given) | -51.1% (active) | 106% | 94.5% | -60% (active) | 83.3% | -73.8% (active) | 93.6% | 103% |
| O=C1Nc2cc(-c3ccc(NS(=O)(=O)c4ccccc4)cc3)ccc2/C1=C/c1ccc[nH]1 | 18.5% | 24.6% | 88.2% | 84.9% | 6.53% (active) | 82% | 91.6% | 46.7% |
| CCCCCCCC(=O)OCC/C=C/C1OC1C1OC(=O)/C=C\C=C\C(=O)N(C(C)=O)C(=O)/C=C(/C)CCC2OC2C1OC(=O)NC(C)=O (stereo not given) | 10.8% | 92.5% | 79% | 83.1% | 20.4% | 3.69% (active) | 72.1% | 44.1% |
| NC(=NCCCOc1ccc(F)cc1)Nc1ccc(Cl)cc1 | 18.6% | 52.8% | 46.8% | 56.9% | 7.28% (active) | 16.5% | 40.8% | 76.7% |
| NC(=S)N1N=C(c2ccccc2)CC1c1cn(-c2ccccc2)nc1-c1ccc(OCc2ccccc2)cc1 (stereo not given) | 95.2% | 113% | 109% | 106% | 97.3% | 88.5% | 103% | 99.5% |
| CCCOC(=O)N[C@H]1CCc2c(Cl)c(OC)c(OC)c(OC)c2-c2ccc(SC)c(=O)cc21 | 45.9% | 1.4% (active) | -26.9% (active) | 20.2% | 14.7% | 0.896% (active) | 22.6% | -6.7% (active) |
| O=C(Cc1ccccc1)NNc1nc(Cl)nc(N2CCN(C(c3ccccc3)c3ccccc3)CC2)n1 | 84.4% | 99.3% | 100% | 82.3% | 92.3% | 80% | 73.6% | 97.5% |
| CN(C)c1ccc(C2C(C#N)=C(/N=C/c3ccccc3)Oc3c2ccc2ccccc32)cc1 (stereo not given) | 83.1% | 69.6% | 4.53% (active) | 41% | 54.3% | 56.5% | 104% | 58.8% |
| N#CC1=C(N)Oc2c(ccc3ccccc23)C1c1ccccc1Cl (stereo not given) | 66.5% | 20.7% | -41.2% (active) | 21.9% | 16.8% | 11.9% | 17.7% | 12.8% |
| O=S(=O)(NCCNc1nccc(-c2c(-c3cccc(O)c3)nc3occn23)n1)c1cccc(F)c1 | 73.7% | 104% | 34.3% | 115% | 57% | 70.4% | 129% | 88.2% |
| COc1cc(NC(C)CCCNC(=O)CCC(=O)NCCCNCCCCCCCCNCCCNC(=O)CCC(=O)NCCCC(C)Nc2cc(OC)cc3cccnc23)c2ncccc2c1 (stereo not given) | 7.63% (active) | 95.2% | 70.7% | 78% | 34.6% | 52.5% | 69.5% | 82.1% |
| CCNc1nc2ccc(Nc3ccnc4cc(Cl)ccc34)cc2[nH]1 | 100% | 86.8% | 93.1% | 57.8% | 45.1% | 17.3% | 84.1% | 67% |
| COc1cc2oc(-c3cccc(C(=O)Nc4ccc5c(c4)OCO5)c3)cc(=O)c2c(O)c1OC | 69.5% | 84% | 79.1% | 84.5% | 91.6% | 57% | 105% | 70.6% |
| CCN(c1ccccc1)S(=O)(=O)c1cc([N+](=O)[O-])ccc1Cl | 26.6% | 49.4% | 62.3% | 46.3% | 52.6% | 24.6% | 110% | 54.1% |
| C/C(=N\NC(=O)CSc1nc2ccccc2c(=O)n1Cc1ccc(S(N)(=O)=O)cc1)c1ccc(F)cc1 | 96.7% | 112% | 104% | 104% | 96.1% | 102% | 112% | 105% |
| CCCCCCOc1ccc(/C=N/Nc2cc(C)nc3ccc(Cl)cc23)cc1 | 34.5% | 109% | -75.9% (active) | -83.3% (active) | -66.6% (active) | -58.9% (active) | -81.9% (active) | -68.2% (active) |
| COc1cc(C2=C(c3cn(C)c4ccccc34)COC2=O)cc(OC)c1OC | 22.6% | 16.7% | -59.5% (active) | 13.7% | 14.8% | 1.75% (active) | 0.901% (active) | 13.2% |
